From PubChem BioAssay
aSyn 5UTR act: Activators via SNCA 5'UTR binding, MLPCN | alpha-synuclein 5'UTR reporter, activators screen | activity score, % (tested at 7.5 µM), hits read low | hit rate 7.1% among 300,000 | AID 1814; in the data active means activity score below about -60%
* marks the source's active call; other numbers are inactive results. Only a sample is shown.

SMILES | aSyn 5UTR act
CCOc1cc(/C=N/Nc2ncnc(Cl)c2N)ccc1O | -89*
N/C(=N\OC(=O)c1ccccc1Br)c1cccc([N+](=O)[O-])c1 | -77*
CC1=CC(=C2N=C(c3ccccc3)OC2=O)C=C(C)O1 | -146*
CSc1cccc(NC(=O)Nc2ccc(Cl)cc2)c1 | -97*
COc1cc(C(=O)Oc2ccccc2/C=N/NC(=O)c2ccc(C)c(Cl)c2)cc(OC)c1OC | 84
COc1cccc(/C=N/Nc2ccc([N+](=O)[O-])cn2)c1O | 102
COc1ccc2c(Cl)c(C(=O)NC3CCS(=O)(=O)C3)sc2c1 (stereo not drawn) | -80*
N#Cc1cc2c(nc1SCC(=O)Nc1sc3c(c1C#N)CCC3)CCCC2 | -240*
c1ccc2c(C3=NNC(=NC4CCCCC4)SC3)c[nH]c2c1 | -140*
CCCCn1c(SCC(=O)N2c3ccccc3CCc3ccccc32)nc2c1c(=O)n(C)c(=O)n2C | 74
CCN(CC)C(=N)/C(C#N)=N/Nc1ccccc1 | -81*
COc1ccc(/C=C2\CN(Cc3ccccc3)C/C(=C\c3ccc(OC)c(O)c3)C2=O)cc1O | 107
O=C(Nc1ccccc1)C1=C[C@H](c2ccc3c(c2)OCO3)C[C@H](OCCCCO)O1 | -89*
COc1ccc(N=CC2=C(O)c3ccccc3C2=O)c(OC)c1 | 63
CCN(CC)CCCNC(=O)c1sc2nc(-c3ccc(F)cc3)cn2c1C | -108*
O=C(c1cnn(-c2ccccc2)c1)c1cc(F)ccc1O | -163*
Cc1cc(N2CCN(c3nc(-c4ccc([N+](=O)[O-])cc4)cs3)CC2)c2ccccc2n1 | 66
O=C(NC(=O)N1CCN(c2ccccc2)CC1)c1ccc(Cl)cc1 | -66*
Cc1cc(NC(=O)CSc2nc3ccccc3c(=O)n2C2CCCC2)no1 | 86
CC(=O)Nc1ccccc1C(=O)C(=O)Nc1cccc(Br)c1 | -79*
N#C/C(=C\c1ccccc1[N+](=O)[O-])c1nc(C2CC2)cs1 | -264*
COC(=O)C1=C(N)Oc2cc(N(C)C)ccc2C1c1ccccc1OC (stereo not drawn) | 83
CC(C)(C)n1ncc2c(=O)n(CC(=O)NCc3ccco3)cnc21 | -93*
CCc1ccc(NC(=O)c2[nH]c(C)c(C(C)=O)c2C)cc1 | -223*
O=C(N/N=C/c1ccccc1F)NC1CCCCC1 | -130*
SMILES | aSyn 5UTR act
COc1cccc(NC(=O)c2ccnc(N3CCC(C(=O)NCc4ccccc4OC)CC3)c2)c1 | -95*
Cc1ccc(-c2nc(NCc3cccnc3)c3ccccc3n2)cc1 | -78*
CCOC(=O)N1CC=C2C(C#N)=C(N)C(C#N)(C#N)[C@H](c3ccc(OCC)c(OCC)c3)[C@H]2C1 | -78*
Cc1ccc(C(=O)Nc2ncccc2O)o1 | -84*
COc1ccc(-c2cn3cccnc3n2)cc1NS(=O)(=O)c1ccccc1 | -98*
Nc1ccc2nc(-c3cccs3)[nH]c2c1 | -156*
O=C(CSCc1ccccc1)Nc1cccc(F)c1 | -127*
CC(C)=CC(=O)Nc1nnc(-c2cccnc2)s1 | -67*
OCC1CCCN(C(=S)NCCc2ccccc2)C1 (stereo not drawn) | -106*
CC(=O)Nc1ccc2c(c1)c1ccccc1n2C(C)=O | -65*
O=C(O)c1cccc(-c2nnn(Cc3ccccc3)n2)c1 | -85*
C/C(=N\Nc1cccc(C(F)(F)F)c1)c1ccc(O)cc1 | -76*
Cc1cc(C(=O)CN2C(=O)NC3(CCCCC3C)C2=O)c(C)n1Cc1cccs1 (stereo not drawn) | -165*
Cc1cccc(N/C=C/C(=O)c2ccc(Cl)cc2)c1 | -157*
Cc1ccc(NC(=O)c2ccco2)cc1C | -103*
COc1ccc(C(=O)c2cc3cccc(OC)c3o2)cc1 | -161*
Cc1ccc2nc(-c3ccsc3)c(NC3CCCC3)n2c1 | -64*
COc1ccc(OCc2ccc(C(=O)O)cc2)cc1 | -111*
CCn1cc([N+](=O)[O-])c(C(=O)Nc2nc3ccc(OC)cc3s2)n1 | -84*
CCc1cc2cc(C(=O)Nc3ccc(F)cc3)sc2s1 | -150*
OCc1ccc(O)c2ncccc12 | 66
Cc1occc1C(=O)N/N=C/c1ccc(Br)s1 | -149*
COc1cc(C(=O)Nc2cccc(-c3nc4cc(C)ccc4o3)c2)cc(OC)c1OC | -162*
Oc1ccc(-c2nc3ccccc3s2)c(O)c1 | -145*
CCn1cc(C(=O)NC(=S)Nc2ccccc2[N+](=O)[O-])cn1 | -94*
SMILES | aSyn 5UTR act
CSc1ccccc1OCc1cc(C(=O)N(C)CC2COCCO2)no1 (stereo not drawn) | -83*
CC(=O)Nc1ccc(OCc2nnc(-c3ccc(Cl)cc3)o2)cc1 | -96*
O=C(O)c1cccc(NC(=S)N/N=C/c2ccccc2OCc2ccc(Br)cc2)c1 | -84*
CN1CCN(C(=O)c2cccc(COc3cc(Cl)ccc3Cl)c2)CC1 | -164*
COc1cc(/C=N/Nc2ccc(F)cc2F)cc(OC)c1O | -63*
Cc1cc2cc(C#N)c(SCC(=O)Nc3nonc3C)nc2cc1C | -92*
Cn1ccs/c1=N\C(=O)Nc1ccccc1 | -128*
NC(=O)c1c(NC(=O)c2ccccc2)sc2c1CCc1ccccc1-2 | -211*
CCCNC(=O)c1cc(-c2ccc(Br)cc2)on1 | -85*
Cc1cccc(C(=O)OCC(=O)c2ccc3c(c2)OCO3)c1O | -153*
CCOC(=O)c1cccc(NC(=O)c2ccc3c(c2)OCO3)c1 | -126*
Cc1cc(NS(=O)(=O)c2ccc(NC(=O)c3cc4c(=O)n5ccccc5nc4s3)cc2)nc(C)n1 | -79*
O=C(NN1CCCCC1)c1cccc(COc2ccc(Cl)cc2)c1 | -167*
O=C(NCCO)c1ccc(CSc2nc3ccccc3[nH]2)cc1 | -66*
FC(F)(F)c1ccccc1/C=N/N1CCN(Cc2ccccc2)CC1 | -72*
Cc1cc(=O)[nH]c(N/N=C/c2ccccn2)n1 | 74
Cc1ccc(-c2nc3ccccc3[nH]2)s1 | -80*
O=C(Nc1ccccc1)OCCOc1ccccc1Br | -125*
O=C(N/N=C/c1ccc[nH]1)c1ccc(COc2cccc3cccnc23)cc1 | 104
O=C(Nc1ccc2c(c1)OCCO2)c1ccco1 | -68*
O=C(O)c1ccccc1N/N=C/c1cc(Br)cc(Br)c1O | -111*
COc1cccc(/C=N/NC(=O)CCn2nnc3ccccc32)c1 | -120*
COc1ccc2[nH]c3c(NCc4ccco4)ncnc3c2c1 | -113*
c1ccc2[nH]c(-c3ccnc4ccccc34)nc2c1 | -96*
COc1ccc(/C=C/C(=O)Nc2ccccc2C(F)(F)F)cc1 | -141*
SMILES | aSyn 5UTR act
Cc1ccccc1NC(=O)CSc1nc2ccccc2o1 | -158*
S=C(Nc1ccccc1)N1N=CCC1c1ccccc1 (stereo not drawn) | -153*
COc1cc(C=O)ccc1OCCCOc1ccccc1[N+](=O)[O-] | -95*
CC(C)(C)c1nnc2sc(SCC(=O)c3ccc4c(c3)OCCO4)nn2c1=O | -156*
CCC/C(=N/NC(=O)c1ccc2c(c1)OCO2)c1cccs1 | -69*
CC(=O)Oc1c(-c2ccc(Br)o2)oc2ccccc2c1=O | -66*
O=C(NCc1cccs1)c1cc(-c2cccc(Cl)c2)on1 | -77*
C(=N\Nc1nc(-c2ccccc2)cs1)/c1ccncc1 | -230*
CCCc1ccc2oc(C(=O)NCCCN3CCOCC3)c(C)c2c1 | -96*
Cc1occc1C(=O)N=Nc1c(O)[nH]c2ccc(Br)cc12 | -237*
Cc1cccc(N2CCN(C(=O)c3ccc(CS(=O)(=O)c4ccccc4C)o3)CC2C)c1 (stereo not drawn) | 97
C#CCn1c(=NC(=O)c2cccs2)sc2cccc(OC)c21 | -97*
Fc1cccc2sc(Nc3nnc(-c4ccccc4)o3)nc12 | -90*
CC(C)c1nnc(NC(=O)c2nc(S(=O)(=O)Cc3ccccc3F)ncc2Cl)s1 | -72*
